This is an account of results in PubChem BioAssay (NCI).

Among the test systems are NCI-H23 lung; NCI-H322M lung; HOP-62 NSCLC; NCI-H460 lung; HOP-92 NSCLC; NCI-H522 lung; A549/ATCC NSCLC; 786-0 renal; COLO 205 colon; DU-145 prostate; K-562 leukemia; MALME-3M melanoma; MDA-MB-231 breast; RXF 393 renal; SF-268 CNS; SF-295 CNS; SF-539 CNS; UACC-257 melanoma; M14 melanoma.
Experiment in all cases: NCI-60 one-dose screen, 48 h (100 = growth as untreated, 0 = no growth, -100 = all killed)
Settings in all cases: 10 µM unless noted

SMILES strings stand for the structures. Compounds without any hit were thinned out: in the full panel of roughly 83,000, 20% have a hit.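 Results are percent growth after 48 hours of single-concentration exposure. 100 means growth as in untreated cells, lower positive values show inhibition; negative values down to -100 show cell death.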 A number with no mark means an inactive call. Activity calls are given as the source filed them. The calls were made as follows: active = growth percent below 10; inactive = the rest.

Turning to `Cn1ccnc1C(=O)/C=C/c1ccc(C(=O)Nc2ccc(F)cc2)cc1`, the growth was 15.9% in the assay on NCI-H23 lung; 11% in the assay with NCI-H322M lung; 5.2% (active) in the assay with HOP-62 NSCLC; -44.5% (active) with NCI-H460 lung; 11.1% in the assay on HOP-92 NSCLC; 7.55% (active) in the assay on NCI-H522 lung. Moreover, the growth in the assay with A549/ATCC NSCLC was 10.8%; with 786-0 renal, -35.2% (active); with COLO 205 colon, 25.8%; in the assay with DU-145 prostate it was 19.9%; in the assay with K-562 leukemia, 4.37% (active); in the assay on MALME-3M melanoma, 66.4%. In addition, the growth in the assay on MDA-MB-231 breast is 18.7%; with RXF 393 renal, 5.96% (active); with SF-268 CNS, 14.4%; with SF-295 CNS, 6.55% (active); in the assay with SF-539 CNS, -40.1% (active); in the assay on UACC-257 melanoma, 62.2%. Further, the growth with M14 melanoma was 17.6%.
For `COc1ccc(C2=NN(C(C)=O)C(c3ccc(Oc4ccnc5cc(Cl)ccc45)c(OC)c3)C2)cc1` (stereo unspecified), the growth in the assay with NCI-H23 lung was 65.9%; in the assay with NCI-H322M lung it was 26.7%; with HOP-62 NSCLC it was 27.6%; in the assay with NCI-H460 lung, 30.7%; in the assay on HOP-92 NSCLC, -1.54% (active); with NCI-H522 lung it was 46.8%. In addition, the growth with A549/ATCC NSCLC is 44.6%; with 786-0 renal, 23.9%; in the assay on COLO 205 colon it was 47.7%; in the assay with DU-145 prostate it was 59.8%; with K-562 leukemia, 68.6%; in the assay on MALME-3M melanoma it was 52.8%. Moreover, the growth with MDA-MB-231 breast was 41.9%; with RXF 393 renal, 23%; with SF-268 CNS it was 76%; in the assay with SF-295 CNS, 49.5%; with SF-539 CNS, 2.73% (active); in the assay with UACC-257 melanoma, 70.5%. In addition, the growth in the assay with M14 melanoma was 71.8%.
Consider `CCNc1nc(-c2ccc(F)cc2)c(C#N)c(=O)n1C`, for which the growth in the assay with NCI-H23 lung is 73.8%; with NCI-H322M lung, 57.2%; in the assay on HOP-62 NSCLC, 51.8%; in the assay with NCI-H460 lung it was 74.7%; with HOP-92 NSCLC it was -1.14% (active); in the assay on NCI-H522 lung it was 52.1%. Further, the growth in the assay on A549/ATCC NSCLC was 58.9%; in the assay on 786-0 renal, 64.3%; with COLO 205 colon, 62.8%; in the assay with DU-145 prostate, 63.4%; with K-562 leukemia, 100%; in the assay with MALME-3M melanoma it was 93%. For the same compound, the growth is 33.6% in the assay on MDA-MB-231 breast; 44% with RXF 393 renal; 58.5% in the assay with SF-268 CNS; 59.7% with SF-295 CNS; 59.7% in the assay with SF-539 CNS; 102% in the assay on UACC-257 melanoma. In addition, the growth with M14 melanoma was 82.8%.
As to `COc1ccc(Cc2nnc(Nc3nc4ccccc4s3)s2)cc1`, the growth in the assay on NCI-H23 lung is 93%; in the assay with NCI-H322M lung, 89.1%; with HOP-62 NSCLC, 108%; in the assay on NCI-H460 lung it was 102%; with NCI-H522 lung, 100%; in the assay on A549/ATCC NSCLC, 99.4%. Moreover, the growth in the assay on 786-0 renal is 98.1%; with COLO 205 colon it was 111%; in the assay with DU-145 prostate, 109%; with K-562 leukemia it was 64.8%; in the assay on MALME-3M melanoma, 100%; in the assay with MDA-MB-231 breast, 98%. The growth is 97.8% in the assay on RXF 393 renal; 103% in the assay on SF-268 CNS; 92.9% in the assay on SF-295 CNS; 93.9% in the assay with SF-539 CNS; 99.9% in the assay on UACC-257 melanoma; 102% in the assay with M14 melanoma.
As to `O=S(=O)(c1ccccc1)N1CCCN(c2nc(-c3ccccc3)nc3nc(-c4ccccc4)oc23)CC1`, the growth in the assay with NCI-H23 lung is 107%; with NCI-H322M lung, 96%; with HOP-62 NSCLC it was 104%; with NCI-H460 lung it was 110%; in the assay on HOP-92 NSCLC, 105%; in the assay with NCI-H522 lung, 98.5%. In addition, the growth was 105% in the assay on A549/ATCC NSCLC; 102% in the assay with 786-0 renal; 116% with COLO 205 colon; 119% with DU-145 prostate; 110% in the assay with K-562 leukemia; 105% in the assay on MALME-3M melanoma. For the same compound, the growth in the assay on MDA-MB-231 breast is 108%; in the assay on RXF 393 renal, 115%; in the assay with SF-268 CNS it was 111%; in the assay with SF-295 CNS, 105%; with SF-539 CNS, 104%; in the assay on UACC-257 melanoma, 109%. In the assay with M14 melanoma, the growth is 109%.
On to `O=C1/C(=C/c2ccccc2[N+](=O)[O-])COc2ccc(O)cc21`, for which the growth with NCI-H23 lung is 18.8%; with NCI-H322M lung, 60.9%; in the assay on HOP-62 NSCLC it was 29.1%; in the assay with NCI-H460 lung, 29%; in the assay with HOP-92 NSCLC, 40%; in the assay with NCI-H522 lung, -40.8% (active). For the same compound, the growth was 54.1% with A549/ATCC NSCLC; -41.3% (active) with 786-0 renal; -32.6% (active) in the assay with COLO 205 colon; 18.1% with DU-145 prostate; 14.8% in the assay on K-562 leukemia; -56.9% (active) in the assay on MALME-3M melanoma. Also, the growth with MDA-MB-231 breast is -16.2% (active); with RXF 393 renal, -9.95% (active); in the assay on SF-268 CNS, 58.8%; with SF-295 CNS it was 81.1%; in the assay with SF-539 CNS it was -49.9% (active); in the assay on UACC-257 melanoma, 0.865% (active). In the assay with M14 melanoma, the growth was -10.9% (active).
As for `COc1ccc(/C=C/C(=O)c2cc3c(N)c(C(=O)Nc4ccc(OC)cc4)sc3nc2C)cc1`, the growth with NCI-H23 lung is 32.7%; with NCI-H322M lung it was 36.4%; in the assay on HOP-62 NSCLC, 49.2%; in the assay on NCI-H460 lung, -6.51% (active); in the assay with HOP-92 NSCLC, 97.7%; in the assay with NCI-H522 lung, -29.6% (active). Also, the growth in the assay on A549/ATCC NSCLC is 13.5%; in the assay on 786-0 renal, 27.7%; with COLO 205 colon, -47.7% (active); with DU-145 prostate, 17.5%; with K-562 leukemia, 17.9%; with MALME-3M melanoma it was 49.1%. The growth with MDA-MB-231 breast was 24.7%; in the assay with RXF 393 renal, -14.4% (active); with SF-268 CNS, 39.5%; in the assay on SF-295 CNS it was 11.6%; with SF-539 CNS, -25.5% (active); with UACC-257 melanoma, 55.3%. Moreover, the growth in the assay with M14 melanoma is 10.2%.
Consider `COc1cc2c(cc1O)[C@@]1(C)[C@H](c3ccccc3Br)OC(=O)N1CC2`, for which the growth is 94.3% in the assay with NCI-H23 lung; 116% with NCI-H322M lung; 97.3% in the assay on HOP-62 NSCLC; 96.5% in the assay with NCI-H460 lung; 82.8% with HOP-92 NSCLC; 75.5% in the assay on NCI-H522 lung. The growth in the assay on A549/ATCC NSCLC is 79.6%; in the assay with 786-0 renal, 104%; with COLO 205 colon, 117%; with DU-145 prostate, 101%; in the assay on K-562 leukemia, 75%; in the assay on MALME-3M melanoma, 83.1%. For the same compound, the growth was 95.6% in the assay with MDA-MB-231 breast; 99.5% with RXF 393 renal; 94.7% in the assay with SF-268 CNS; 102% in the assay with SF-295 CNS; 95.1% with SF-539 CNS; 83.5% in the assay on UACC-257 melanoma. Moreover, the growth in the assay with M14 melanoma was 88.3%.
